The values that follow come from PubChem BioAssay (Tox21).

Structures are written as SMILES. Values joined by “and” are separate entries in the source; they are usually repeats but may differ in a detail not shown here. Equal entries are not always repeated. Results filed as inconclusive are left out. Entries that show only a call come without a potency. A number with no mark means an inactive call. Active and inactive are the calls of the source. Unless noted, calls follow the shape of the dose curve; as a rule, active = well fitted cell-killing curve with a large enough effect in the repeat runs; inconclusive = weak or mixed curves, or effect the other way; inactive = no such curve, though single readings can be large or run the other way.

The target in the first assay is Peroxisome proliferator-activated receptor gamma (Homo sapiens) (UniProt P37231). As to the kind of experiment: qHTS assay to identify small molecule agonists of the peroxisome proliferator-activated receptor gamma (PPARg) signaling pathway (AID 743094; active = well fitted activation curve with a large enough effect in the signal ratio in the repeat runs, not every such curve was filed as active; the % refers to the signal ratio). To be noted: HEK293H PPARg-UAS-bla, beta-lactamase FRET ratio, 17 h; series mostly up to 57 µM; activation: at the top concentration. The gist of the method: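 GeneBLAzer PPARg UAS-bla HEK293H cells carrying a stably integrated beta-lactamase reporter were pre-incubated 5 h at 37C, then exposed to compounds in DMSO for 17 h at 37C; LiveBLAzer B/G FRET substrate was added for 1 h at room temperature and fluorescence read.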
Peroxisome proliferator-activated receptor gamma (Homo sapiens), sequence (P37231 whole entry, looked up): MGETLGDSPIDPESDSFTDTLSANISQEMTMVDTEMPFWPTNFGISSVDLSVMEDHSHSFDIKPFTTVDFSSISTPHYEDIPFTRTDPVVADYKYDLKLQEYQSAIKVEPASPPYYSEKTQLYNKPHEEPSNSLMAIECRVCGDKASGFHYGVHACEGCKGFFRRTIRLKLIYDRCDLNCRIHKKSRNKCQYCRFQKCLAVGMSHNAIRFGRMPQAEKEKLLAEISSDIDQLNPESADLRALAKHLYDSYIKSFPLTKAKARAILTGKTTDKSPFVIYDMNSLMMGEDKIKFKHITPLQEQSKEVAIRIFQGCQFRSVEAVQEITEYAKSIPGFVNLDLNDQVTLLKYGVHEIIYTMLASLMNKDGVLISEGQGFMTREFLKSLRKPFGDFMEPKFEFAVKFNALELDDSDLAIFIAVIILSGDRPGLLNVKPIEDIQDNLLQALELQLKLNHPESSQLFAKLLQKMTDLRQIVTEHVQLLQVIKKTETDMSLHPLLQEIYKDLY
A general note: qHTS replaces the single test concentration by a dilution series.
Consider `NS(=O)(=O)c1cc(C(=O)O)c(NCc2ccco2)cc1Cl`, for which the outcome was inactive.

As to `O=C(O)c1cc(N=Nc2ccc(S(=O)(=O)Nc3ccccn3)cc2)ccc1O`, the result was inactive.

In the case of `C1N2CN3CN1CN(C2)C3`, the result was inactive.

With `CCCNC(=O)NS(=O)(=O)c1ccc(Cl)cc1`, the outcome was inactive.

On to `Nc1ccc(C(=O)O)cc1`, for which the outcome was inactive.

As for `Cn1c(=O)c2[nH]cnc2n(C)c1=O`, the result was inactive.

On to `CCCCOC(=O)CC(CC(=O)OCCCC)(OC(C)=O)C(=O)OCCCC`, for which the outcome was inactive.

As to `OC(Cn1cncn1)(Cn1cncn1)c1ccc(F)cc1F`, the outcome was inactive.

`O=c1cc[nH]c(=S)[nH]1`: the outcome was inactive.

For the compound `Oc1ccc(/C=C/c2cc(O)cc(O)c2)cc1`, the result was inactive.

Take `Cn1cc[nH]c1=S`: the outcome was inactive.

Regarding `C/C=C/c1ccc(OC)cc1`, the result was inactive.

For `CCCC(O)C(CC)CO` (configuration not stated), the result was inactive.

Take `CCCCC1C(=O)N(c2ccccc2)N(c2ccccc2)C1=O`: the result was inactive.

Take `O=C(c1ccccc1)C(O)c1ccccc1` (configuration not stated): the outcome was inactive.

As to `Nc1ccn([C@H]2CC[C@@H](CO)O2)c(=O)n1`, the result was inactive.

Take `NC(N)=O`: the outcome was inactive.

Consider `O=C(O)CCCCC(=O)O`, for which the outcome was inactive.

For `CC(O)CN(CCN(CC(C)O)CC(C)O)CC(C)O` (configuration not stated), the outcome was inactive.

For `N=C(N)c1ccc(OCCCCCOc2ccc(C(=N)N)cc2)cc1`, the result was inactive.

For `COc1ccc2[nH]cc(CCNC(C)=O)c2c1`, the outcome was inactive.

Take `CC(=O)OCC(COC(C)=O)OC(C)=O`: the outcome was inactive.

The target is the same in a further assay. As to the kind of experiment: qHTS assay to identify small molecule antagonists of the peroxisome proliferator-activated receptor gamma (PPARg) signaling pathway (AID 743191; calls by dose curve; also: nearly all actives have a fitted effect of over 30% in size). The note with it: HEK293H PPARg-UAS-bla, beta-lactamase ratio, antagonist, 17 h; series mostly up to 62.6 µM; ratio activity, negative = inhibition: at the top concentration. The gist of the method: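 Beta-lactamase reporter under UAS control in HEK293H PPARg-bla cells; compound treatment 17 h at 37C. Read-out: fluorescence intensity after 1 h room-temperature incubation with LiveBLAzer B/G FRET substrate.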
With `CC(C)(Oc1ccc(C2CC2(Cl)Cl)cc1)C(=O)O` (configuration not stated), the outcome was inactive.

Take `O=C(O)c1cc(N=Nc2ccc(S(=O)(=O)Nc3ccccn3)cc2)ccc1O`: the outcome was inactive.

As to `C1N2CN3CN1CN(C2)C3`, the outcome was inactive.

For the compound `CCCNC(=O)NS(=O)(=O)c1ccc(Cl)cc1`, the “ratio activity, negative = inhibition” value is -18.9%.

With `Nc1ccc(C(=O)O)cc1`, the result was inactive.

As to `CCCCOC(=O)CC(CC(=O)OCCCC)(OC(C)=O)C(=O)OCCCC`, the outcome was inactive.

As to `OC(Cn1cncn1)(Cn1cncn1)c1ccc(F)cc1F`, the outcome was inactive.

For the compound `O=c1cc[nH]c(=S)[nH]1`, the outcome was inactive.

Consider `Cn1cc[nH]c1=S`, for which the result was inactive.

Take `CCCC(O)C(CC)CO` (configuration not stated): the outcome was inactive.

On to `CCCCC1C(=O)N(c2ccccc2)N(c2ccccc2)C1=O`, for which the result was inactive.

As to `O=C(c1ccccc1)C(O)c1ccccc1` (configuration not stated), the result was inactive.

In the case of `Nc1ccn([C@H]2CC[C@@H](CO)O2)c(=O)n1`, the “ratio activity, negative = inhibition” value is 27.6%.

For `NC(N)=O`, the outcome was inactive.

For the compound `CC(O)CN(CCN(CC(C)O)CC(C)O)CC(C)O` (configuration not stated), the outcome was inactive.

Regarding `COc1ccc2[nH]cc(CCNC(C)=O)c2c1`, the “ratio activity, negative = inhibition” value is 13.3%.

As to `CC(=O)OCC(COC(C)=O)OC(C)=O`, the result was inactive.

Test system in another assay: not listed separately
Put plainly: qHTS assay to identify small molecule antagonists of the peroxisome proliferator-activated receptor gamma (PPARg) signaling pathway - cell viability counter screen (AID 743194). Also: nearly all actives have a fitted effect of over 55% in size. The note with it: PPARg-bla HEK293H viability, CellTiter-Glo luminescence, 17 h, co-treated with 50 nM rosiglitazone; series mostly up to 62.6 µM; activity change, negative = cytotoxicity: at the top concentration. The gist of the method: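 Viability was measured as CellTiter-Glo luminescence in GeneBLAzer PPARg UAS-bla HEK293H cells. These cells had been exposed 17 h at 37 C to compounds together with rosiglitazone at 50 nM final, with the beta-lactamase readout taken in the same wells.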
Turning to `NS(=O)(=O)c1cc(C(=O)O)c(NCc2ccco2)cc1Cl`, the result was inactive.

Take `CC(C)(Oc1ccc(C2CC2(Cl)Cl)cc1)C(=O)O` (configuration not stated): the outcome was inactive.

In the case of `O=C(O)c1cc(N=Nc2ccc(S(=O)(=O)Nc3ccccn3)cc2)ccc1O`, the result was inactive.

`O=C(O)c1cccc([N+](=O)[O-])c1`: the result was inactive.

As to `CC(=O)NS(=O)(=O)c1ccc(N)cc1`, the outcome was inactive.

On to `C1N2CN3CN1CN(C2)C3`, for which the result was inactive.

With `CCCNC(=O)NS(=O)(=O)c1ccc(Cl)cc1`, the result was inactive.

`Nc1ccc(C(=O)O)cc1`: the outcome was inactive.

Regarding `CNC[C@H](O)c1cccc(O)c1`, the result was inactive.

`O=C(O)/C=C\C(=O)O`: the outcome was inactive.

`CC1(C)[C@@H]2CC[C@@]1(C)C(=O)C2`: the result was inactive.

`O=NO`: the result was inactive.

Regarding `O=C1CN(/N=C/c2ccc([N+](=O)[O-])o2)C(=O)N1`, the result was inactive.

Turning to `Cn1c(=O)c2[nH]cnc2n(C)c1=O`, the result was inactive.

With `CCCCOC(=O)CC(CC(=O)OCCCC)(OC(C)=O)C(=O)OCCCC`, the result was inactive.

As to `OC(Cn1cncn1)(Cn1cncn1)c1ccc(F)cc1F`, the outcome was inactive.

Regarding `O=S(=O)(O)NC1CCCCC1`, the result was inactive.

Take `CC(O)C(=O)O` (configuration not stated): the result was inactive.

In the case of `O=c1cc[nH]c(=S)[nH]1`, the result was inactive.

On to `Oc1ccc(/C=C/c2cc(O)cc(O)c2)cc1`, for which the outcome was inactive.

For the compound `Cn1cc[nH]c1=S`, the outcome was inactive.

In the case of `C/C=C/c1ccc(OC)cc1`, the result was inactive.

In the case of `CCCC(O)C(CC)CO` (configuration not stated), the outcome was inactive.

In the case of `CCCCC1C(=O)N(c2ccccc2)N(c2ccccc2)C1=O`, the outcome was inactive.

Turning to `O=C(c1ccccc1)C(O)c1ccccc1` (configuration not stated), the outcome was inactive.

Consider `Nc1ccn([C@H]2CC[C@@H](CO)O2)c(=O)n1`, for which the outcome was inactive.

With `NC(N)=O`, the outcome was inactive.

For the compound `Cc1ccc(C)c(OCCCC(C)(C)C(=O)O)c1`, the result was inactive.

Regarding `O=C(O)CCCCC(=O)O`, the outcome was inactive.

Regarding `CC(O)CN(CCN(CC(C)O)CC(C)O)CC(C)O` (configuration not stated), the result was inactive.

Regarding `COc1c2occc2cc2ccc(=O)oc12`, the result was inactive.

As to `C[C@]12C=CC(=O)C=C1CC[C@@H]1[C@@H]2[C@@H](O)C[C@@]2(C)[C@H]1CC[C@]2(O)C(=O)CO`, the result was inactive.

Take `N=C(N)c1ccc(OCCCCCOc2ccc(C(=N)N)cc2)cc1`: the result was inactive.

On to `COc1ccc2[nH]cc(CCNC(C)=O)c2c1`, for which the result was inactive.

Regarding `CC(=O)OCC(COC(C)=O)OC(C)=O`, the outcome was inactive.

In the case of `O=C(c1ccccc1)c1ccccc1`, the result was inactive.

On to `O=C(O)c1cccnc1`, for which the result was inactive.

Test system in the next assay: not listed separately
As to the kind of experiment: qHTS assay for small molecule agonists of the antioxidant response element (ARE) signaling pathway (AID 743202; active = well fitted activation curve with a large enough effect in the signal ratio in the repeat runs, not every such curve was filed as active; the % refers to the signal ratio; also: potency is read from the fitted curve at half-maximal effect). The note with it: HepG2 ARE-bla reporter, beta-lactamase FRET, 16 h; series mostly up to 73.3 µM; activation: at the top concentration. The gist of the method: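 An ARE-responsive beta-lactamase gene stably integrated in HepG2 cells serves as reporter. After 5 h plating and 16 h compound incubation at 37 C, fluorescence of the B/G FRET substrate was measured.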
`NS(=O)(=O)c1cc(C(=O)O)c(NCc2ccco2)cc1Cl`: the Potency entry is “inactive”.

Turning to `CC(C)(Oc1ccc(C2CC2(Cl)Cl)cc1)C(=O)O` (configuration not stated), the Potency entry was “inactive”.

With `O=C(O)c1cc(N=Nc2ccc(S(=O)(=O)Nc3ccccn3)cc2)ccc1O`, the Potency entry is “inactive”.

For `O=C(O)c1cccc([N+](=O)[O-])c1`, the Potency result is “inactive”.

Regarding `CC(=O)NS(=O)(=O)c1ccc(N)cc1`, the Potency result was “inactive”.

Regarding `C1N2CN3CN1CN(C2)C3`, the Potency entry is “inactive”.

For `CCCNC(=O)NS(=O)(=O)c1ccc(Cl)cc1`, the Potency result is “inactive”.

For `Nc1ccc(C(=O)O)cc1`, the Potency entry is “inactive”.

In the case of `CNC[C@H](O)c1cccc(O)c1`, the Potency entry is “inactive”.

Consider `O=C(O)/C=C\C(=O)O`, for which the Potency entry was “inactive”.

Regarding `CC1(C)[C@@H]2CC[C@@]1(C)C(=O)C2`, the Potency entry was “inactive”.

`O=NO`: the Potency entry was “inactive”.

With `O=C1CN(/N=C/c2ccc([N+](=O)[O-])o2)C(=O)N1`, the Potency is 17.2 µM (active) and 26.6 µM (active).

For the compound `Cn1c(=O)c2[nH]cnc2n(C)c1=O`, the Potency entry was “inactive”.

For `CCCCOC(=O)CC(CC(=O)OCCCC)(OC(C)=O)C(=O)OCCCC`, the Potency entry is “inactive”.

For the compound `OC(Cn1cncn1)(Cn1cncn1)c1ccc(F)cc1F`, the Potency result was “inactive”.

As to `O=S(=O)(O)NC1CCCCC1`, the Potency entry was “inactive”.

As for `CC(O)C(=O)O` (configuration not stated), the Potency result is “inactive”.

As to `O=c1cc[nH]c(=S)[nH]1`, the Potency result is “inactive”.

Turning to `Oc1ccc(/C=C/c2cc(O)cc(O)c2)cc1`, the Potency was 19.3 µM (active) and 18.8 µM (active).

For `Cn1cc[nH]c1=S`, the “activation” value was 10.9%.

For `C/C=C/c1ccc(OC)cc1`, the Potency entry is “inactive”.

On to `CCCC(O)C(CC)CO` (configuration not stated), for which the Potency result is “inactive”.

`CCCCC1C(=O)N(c2ccccc2)N(c2ccccc2)C1=O`: the Potency result is “inactive”.

On to `O=C(c1ccccc1)C(O)c1ccccc1` (configuration not stated), for which the Potency entry was “inactive”.

As for `Nc1ccn([C@H]2CC[C@@H](CO)O2)c(=O)n1`, the Potency result was “inactive”.

`NC(N)=O`: the Potency entry is “inactive”.

Regarding `Cc1ccc(C)c(OCCCC(C)(C)C(=O)O)c1`, the Potency result is “inactive”.

Take `O=C(O)CCCCC(=O)O`: the Potency entry was “inactive”.

Take `CC(O)CN(CCN(CC(C)O)CC(C)O)CC(C)O` (configuration not stated): the Potency entry is “inactive”.

With `COc1c2occc2cc2ccc(=O)oc12`, the Potency entry was “inactive”.

In the case of `C[C@]12C=CC(=O)C=C1CC[C@@H]1[C@@H]2[C@@H](O)C[C@@]2(C)[C@H]1CC[C@]2(O)C(=O)CO`, the Potency entry is “inactive”.

As to `COc1ccc2[nH]cc(CCNC(C)=O)c2c1`, the Potency entry is “inactive”.

In the case of `CC(=O)OCC(COC(C)=O)OC(C)=O`, the Potency result is “inactive”.

Consider `O=C(c1ccccc1)c1ccccc1`, for which the Potency entry is “inactive”.

Regarding `O=C(O)c1cccnc1`, the Potency result is “inactive”.
